Assay results reported in PMC7862700, “An all-to-all approach to the identification of sequence-specific readers for epigenetic DNA modifications on cytosine”.

Key:
Test in all cases: DAPPL (digital affinity profiling via proximity ligation, sequencing); 10 mM Tris-HCl pH 7.5, 50 mM NaCl, 1 mM DTT, 4% glycerol, room temperature, 30 min; GST-TFs on glutathione beads, 16-mer random dsDNA library, 0.1% formaldehyde crosslink after washing; high values mean tight binding
FLI1 = target: T1, FLI1 (Homo sapiens, UniProt Q01543 1-452); conditions: protein: recombinant; tags: N-terminal GST; dsDNA, one strand shown
T1 sequence: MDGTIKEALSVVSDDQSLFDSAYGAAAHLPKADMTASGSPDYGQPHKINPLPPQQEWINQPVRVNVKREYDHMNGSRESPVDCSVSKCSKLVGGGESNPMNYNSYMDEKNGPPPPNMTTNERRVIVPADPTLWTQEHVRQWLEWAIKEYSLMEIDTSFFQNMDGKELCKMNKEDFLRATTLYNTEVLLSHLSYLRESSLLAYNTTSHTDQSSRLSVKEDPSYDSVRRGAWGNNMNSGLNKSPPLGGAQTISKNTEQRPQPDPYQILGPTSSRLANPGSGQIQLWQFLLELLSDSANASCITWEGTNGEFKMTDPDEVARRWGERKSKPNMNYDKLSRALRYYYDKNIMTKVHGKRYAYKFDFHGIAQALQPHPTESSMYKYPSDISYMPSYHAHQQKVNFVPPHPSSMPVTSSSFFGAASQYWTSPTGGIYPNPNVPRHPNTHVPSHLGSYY
Summary of the method: (§1)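 The binding signal reported is, for every hexamer, its read frequency for a factor over its read frequency for the tag-only sample. Reads came from pools of yeast-expressed, GST-fused human transcription factors on glutathione beads, barcoded with DNA and mixed with that sample, which were incubated with 200 nmole of a random double-stranded 16-mer DNA library in Tris/NaCl/DTT/glycerol buffer at room temperature for 30 min. After washing, the pools were crosslinked with 0.1% formaldehyde, proximity-ligated with BsaI/T4 ligase for 1 h at 37 °C, PCR-amplified and sequenced on an Illumina NextSeq500.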

ELK1 = target: T2, ELK1 (Homo sapiens, UniProt P19419 1-428); conditions: protein: recombinant; tags: N-terminal GST; dsDNA, one strand shown
T2 sequence: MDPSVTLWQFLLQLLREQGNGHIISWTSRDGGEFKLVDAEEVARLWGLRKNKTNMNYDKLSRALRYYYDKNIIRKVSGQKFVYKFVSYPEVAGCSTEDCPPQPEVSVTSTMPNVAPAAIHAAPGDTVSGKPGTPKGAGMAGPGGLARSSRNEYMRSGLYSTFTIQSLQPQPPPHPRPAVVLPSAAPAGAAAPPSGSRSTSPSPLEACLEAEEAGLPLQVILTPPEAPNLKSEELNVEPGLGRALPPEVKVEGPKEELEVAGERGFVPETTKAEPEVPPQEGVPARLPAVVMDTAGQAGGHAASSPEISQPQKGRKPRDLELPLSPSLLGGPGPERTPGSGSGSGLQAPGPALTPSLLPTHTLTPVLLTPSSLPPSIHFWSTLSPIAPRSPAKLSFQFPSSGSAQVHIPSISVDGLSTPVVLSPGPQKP
Summary of the method: as §1

GABPA = target: T3, GABPA (Homo sapiens, UniProt Q06546 1-454); conditions: protein: recombinant; tags: N-terminal GST; dsDNA, one strand shown
T3 sequence: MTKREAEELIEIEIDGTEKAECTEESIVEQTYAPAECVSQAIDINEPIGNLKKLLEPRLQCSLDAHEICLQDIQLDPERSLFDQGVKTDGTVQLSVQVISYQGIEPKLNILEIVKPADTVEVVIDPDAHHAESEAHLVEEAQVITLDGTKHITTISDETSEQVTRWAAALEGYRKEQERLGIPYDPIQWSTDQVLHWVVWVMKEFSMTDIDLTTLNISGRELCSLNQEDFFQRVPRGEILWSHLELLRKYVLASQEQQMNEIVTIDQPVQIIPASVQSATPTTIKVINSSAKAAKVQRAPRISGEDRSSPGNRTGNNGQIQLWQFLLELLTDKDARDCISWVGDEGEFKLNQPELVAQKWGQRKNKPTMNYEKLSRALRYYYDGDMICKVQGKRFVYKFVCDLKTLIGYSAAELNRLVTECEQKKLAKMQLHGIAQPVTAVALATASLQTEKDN
Summary of the method: as §1

ERG = target: T4, ERG (Homo sapiens, UniProt P11308 1-479); conditions: protein: recombinant; tags: N-terminal GST; dsDNA, one strand shown
T4 sequence: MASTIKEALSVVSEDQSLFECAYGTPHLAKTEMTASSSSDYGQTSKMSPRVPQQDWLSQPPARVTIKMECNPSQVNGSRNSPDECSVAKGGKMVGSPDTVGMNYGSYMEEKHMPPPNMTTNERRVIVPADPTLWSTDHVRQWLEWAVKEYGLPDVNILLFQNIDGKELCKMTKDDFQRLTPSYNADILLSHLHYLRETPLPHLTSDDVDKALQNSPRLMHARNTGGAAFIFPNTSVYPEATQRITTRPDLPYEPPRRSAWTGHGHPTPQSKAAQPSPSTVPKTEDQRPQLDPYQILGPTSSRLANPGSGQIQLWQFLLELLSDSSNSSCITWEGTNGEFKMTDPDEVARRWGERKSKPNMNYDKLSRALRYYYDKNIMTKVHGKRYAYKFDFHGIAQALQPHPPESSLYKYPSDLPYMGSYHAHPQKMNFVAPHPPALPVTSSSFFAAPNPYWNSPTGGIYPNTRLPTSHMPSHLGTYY
Summary of the method: as §1

ELF1 = ELF1 (Homo sapiens, UniProt P32519 1-619); conditions: protein: recombinant; tags: N-terminal GST; dsDNA, one strand shown
Sequence of ELF1 (P32519 whole entry): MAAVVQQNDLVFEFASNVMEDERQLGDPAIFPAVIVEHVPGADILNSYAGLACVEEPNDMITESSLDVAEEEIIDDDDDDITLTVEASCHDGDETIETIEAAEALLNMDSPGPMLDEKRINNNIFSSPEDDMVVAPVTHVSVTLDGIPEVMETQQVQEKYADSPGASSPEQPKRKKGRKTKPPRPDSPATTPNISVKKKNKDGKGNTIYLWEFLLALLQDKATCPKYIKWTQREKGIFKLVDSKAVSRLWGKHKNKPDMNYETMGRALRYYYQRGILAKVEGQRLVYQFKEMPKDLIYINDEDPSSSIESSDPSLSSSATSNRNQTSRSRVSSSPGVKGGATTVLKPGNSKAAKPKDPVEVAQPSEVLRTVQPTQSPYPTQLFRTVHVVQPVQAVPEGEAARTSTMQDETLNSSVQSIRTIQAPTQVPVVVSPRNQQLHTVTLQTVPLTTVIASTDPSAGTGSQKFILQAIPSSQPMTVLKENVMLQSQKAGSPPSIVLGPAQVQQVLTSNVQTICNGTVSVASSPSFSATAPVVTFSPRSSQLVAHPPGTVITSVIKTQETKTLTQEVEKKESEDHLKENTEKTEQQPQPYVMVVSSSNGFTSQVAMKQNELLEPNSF
Summary of the method: as §1

EHF = target: T5, EHF (Homo sapiens, UniProt Q9NZC4 1-300); conditions: protein: recombinant; tags: N-terminal GST; dsDNA, one strand shown
T5 sequence: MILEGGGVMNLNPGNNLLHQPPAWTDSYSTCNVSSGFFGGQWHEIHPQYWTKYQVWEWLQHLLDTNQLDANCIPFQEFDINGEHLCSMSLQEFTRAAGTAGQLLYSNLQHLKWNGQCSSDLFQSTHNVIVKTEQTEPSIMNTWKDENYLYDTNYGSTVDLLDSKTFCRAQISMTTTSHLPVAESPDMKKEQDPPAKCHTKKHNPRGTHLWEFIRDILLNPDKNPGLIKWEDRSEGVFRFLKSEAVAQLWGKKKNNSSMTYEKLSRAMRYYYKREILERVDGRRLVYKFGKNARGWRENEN
Summary of the method: as §1

SPI1 = SPI1 (Homo sapiens, UniProt P17947 1-270); conditions: protein: recombinant; tags: N-terminal GST; dsDNA, one strand shown
Summary of the method: as §1

SPIB = SPIB (Homo sapiens, UniProt Q01892 1-262); conditions: protein: recombinant; tags: N-terminal GST; dsDNA, one strand shown
Sequence of SPIB (Q01892 whole entry): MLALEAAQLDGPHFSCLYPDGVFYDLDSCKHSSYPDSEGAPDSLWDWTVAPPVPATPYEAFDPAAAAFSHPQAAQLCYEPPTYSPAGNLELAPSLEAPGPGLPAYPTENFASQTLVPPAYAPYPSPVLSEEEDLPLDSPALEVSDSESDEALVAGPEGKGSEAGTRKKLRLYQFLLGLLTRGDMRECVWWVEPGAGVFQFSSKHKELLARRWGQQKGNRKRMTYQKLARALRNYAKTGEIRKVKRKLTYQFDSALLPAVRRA
Summary of the method: as §1

ELK3 = target: T6, ELK3 (Homo sapiens, UniProt P41970 1-407); conditions: protein: recombinant; tags: N-terminal GST; dsDNA, one strand shown
T6 sequence: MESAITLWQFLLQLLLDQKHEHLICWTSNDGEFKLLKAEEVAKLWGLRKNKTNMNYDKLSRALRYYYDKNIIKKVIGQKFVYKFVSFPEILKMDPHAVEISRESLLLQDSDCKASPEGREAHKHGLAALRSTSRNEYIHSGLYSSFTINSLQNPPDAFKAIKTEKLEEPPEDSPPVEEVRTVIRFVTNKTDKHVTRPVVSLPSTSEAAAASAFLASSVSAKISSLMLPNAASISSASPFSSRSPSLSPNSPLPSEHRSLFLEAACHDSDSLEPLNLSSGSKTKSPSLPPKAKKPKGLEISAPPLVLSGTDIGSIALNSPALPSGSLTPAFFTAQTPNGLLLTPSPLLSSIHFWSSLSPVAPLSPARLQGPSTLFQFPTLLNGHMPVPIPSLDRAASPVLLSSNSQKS
Summary of the method: as §1

FEV = target: T7, FEV (Homo sapiens, UniProt Q99581 1-238); conditions: protein: recombinant; tags: N-terminal GST; dsDNA, one strand shown
T7 sequence: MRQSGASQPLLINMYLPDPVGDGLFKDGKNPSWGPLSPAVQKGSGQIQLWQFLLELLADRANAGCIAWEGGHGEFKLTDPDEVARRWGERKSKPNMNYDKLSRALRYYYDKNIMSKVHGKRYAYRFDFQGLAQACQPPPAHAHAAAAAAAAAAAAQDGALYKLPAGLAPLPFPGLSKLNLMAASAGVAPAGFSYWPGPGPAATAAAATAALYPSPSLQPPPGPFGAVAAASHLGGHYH
Summary of the method: as §1

ETV5 = ETV5 (Homo sapiens, UniProt P41161 1-510); conditions: protein: recombinant; tags: N-terminal GST; dsDNA, one strand shown
Sequence of ETV5 (P41161 whole entry): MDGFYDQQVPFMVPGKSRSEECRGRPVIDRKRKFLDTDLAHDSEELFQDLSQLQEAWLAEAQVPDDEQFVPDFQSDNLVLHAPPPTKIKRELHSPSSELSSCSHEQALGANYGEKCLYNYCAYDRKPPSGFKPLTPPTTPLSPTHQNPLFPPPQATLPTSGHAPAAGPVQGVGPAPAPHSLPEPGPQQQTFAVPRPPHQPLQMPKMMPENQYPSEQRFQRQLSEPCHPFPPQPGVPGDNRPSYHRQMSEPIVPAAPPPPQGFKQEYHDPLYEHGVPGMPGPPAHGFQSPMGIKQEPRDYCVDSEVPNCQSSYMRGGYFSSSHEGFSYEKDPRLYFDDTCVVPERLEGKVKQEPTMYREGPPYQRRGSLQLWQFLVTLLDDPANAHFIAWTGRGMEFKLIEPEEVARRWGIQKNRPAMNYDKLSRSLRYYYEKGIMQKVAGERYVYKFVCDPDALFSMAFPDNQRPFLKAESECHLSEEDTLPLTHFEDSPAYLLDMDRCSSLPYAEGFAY
Summary of the method: as §1

HSF1 = HSF1 (Homo sapiens, UniProt Q00613 1-529); conditions: protein: recombinant; tags: N-terminal GST; chain copies: 3; dsDNA, one strand shown
Sequence of HSF1 (Q00613 whole entry): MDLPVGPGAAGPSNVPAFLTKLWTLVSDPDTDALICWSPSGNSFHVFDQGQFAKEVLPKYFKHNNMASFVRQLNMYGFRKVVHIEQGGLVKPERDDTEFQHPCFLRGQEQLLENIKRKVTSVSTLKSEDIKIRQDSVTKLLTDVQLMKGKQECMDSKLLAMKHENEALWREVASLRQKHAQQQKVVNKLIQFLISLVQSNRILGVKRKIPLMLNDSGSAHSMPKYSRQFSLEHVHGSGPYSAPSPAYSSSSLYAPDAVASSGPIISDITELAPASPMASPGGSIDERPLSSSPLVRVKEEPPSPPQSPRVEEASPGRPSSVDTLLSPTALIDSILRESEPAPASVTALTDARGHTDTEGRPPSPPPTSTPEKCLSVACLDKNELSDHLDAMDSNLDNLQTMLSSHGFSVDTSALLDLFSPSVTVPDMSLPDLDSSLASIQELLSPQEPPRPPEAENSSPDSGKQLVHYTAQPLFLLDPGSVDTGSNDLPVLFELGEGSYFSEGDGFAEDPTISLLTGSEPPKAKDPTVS
Summary of the method: as §1

SPIC = target: T8, SPIC (Homo sapiens, UniProt Q8N5J4 1-248); conditions: protein: recombinant; tags: N-terminal GST; dsDNA, one strand shown
T8 sequence: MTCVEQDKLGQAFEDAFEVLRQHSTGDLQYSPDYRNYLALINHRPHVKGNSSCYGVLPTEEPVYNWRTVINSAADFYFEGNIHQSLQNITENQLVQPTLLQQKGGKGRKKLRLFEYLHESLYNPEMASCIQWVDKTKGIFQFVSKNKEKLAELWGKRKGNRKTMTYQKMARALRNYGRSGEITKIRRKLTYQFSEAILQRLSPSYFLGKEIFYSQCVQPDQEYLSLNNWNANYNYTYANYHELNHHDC
Summary of the method: as §1

ELF4 = ELF4 (Homo sapiens, UniProt Q99607 1-663); conditions: protein: recombinant; tags: N-terminal GST; dsDNA, one strand shown
Sequence of ELF4 (Q99607 whole entry): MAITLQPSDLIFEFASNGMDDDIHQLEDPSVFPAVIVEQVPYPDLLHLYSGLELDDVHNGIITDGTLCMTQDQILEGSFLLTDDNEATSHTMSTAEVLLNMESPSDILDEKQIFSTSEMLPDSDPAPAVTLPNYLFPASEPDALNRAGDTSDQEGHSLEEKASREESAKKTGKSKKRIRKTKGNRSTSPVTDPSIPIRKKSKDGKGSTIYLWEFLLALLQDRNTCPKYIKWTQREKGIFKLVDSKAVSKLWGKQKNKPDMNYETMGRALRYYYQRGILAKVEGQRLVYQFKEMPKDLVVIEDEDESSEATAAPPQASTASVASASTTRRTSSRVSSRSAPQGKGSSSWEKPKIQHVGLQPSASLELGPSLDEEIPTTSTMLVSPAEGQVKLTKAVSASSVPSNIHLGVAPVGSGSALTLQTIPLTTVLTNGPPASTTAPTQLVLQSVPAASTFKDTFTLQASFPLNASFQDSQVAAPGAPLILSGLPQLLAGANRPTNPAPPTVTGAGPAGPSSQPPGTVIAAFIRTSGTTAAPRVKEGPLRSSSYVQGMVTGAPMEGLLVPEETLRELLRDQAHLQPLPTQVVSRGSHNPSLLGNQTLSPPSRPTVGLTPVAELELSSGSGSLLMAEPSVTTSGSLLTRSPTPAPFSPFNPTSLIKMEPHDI
Summary of the method: as §1

ELK4 = target: T9, ELK4 (Homo sapiens, UniProt P28324-2 1-405); conditions: protein: recombinant; tags: N-terminal GST; dsDNA, one strand shown
T9 sequence: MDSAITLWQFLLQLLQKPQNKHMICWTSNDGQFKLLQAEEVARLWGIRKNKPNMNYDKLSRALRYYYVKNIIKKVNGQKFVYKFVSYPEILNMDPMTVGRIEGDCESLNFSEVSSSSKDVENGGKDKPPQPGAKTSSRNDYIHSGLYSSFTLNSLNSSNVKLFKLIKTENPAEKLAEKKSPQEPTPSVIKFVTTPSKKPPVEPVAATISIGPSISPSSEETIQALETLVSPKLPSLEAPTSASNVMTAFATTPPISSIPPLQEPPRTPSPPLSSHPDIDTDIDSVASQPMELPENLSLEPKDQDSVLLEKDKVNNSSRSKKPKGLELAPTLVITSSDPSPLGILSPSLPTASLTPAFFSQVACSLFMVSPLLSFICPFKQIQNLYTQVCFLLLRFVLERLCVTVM
Summary of the method: as §1

ETV2 = target: T10, ETV2 (Homo sapiens, UniProt O00321 1-342); conditions: protein: recombinant; tags: N-terminal GST; dsDNA, one strand shown
T10 sequence: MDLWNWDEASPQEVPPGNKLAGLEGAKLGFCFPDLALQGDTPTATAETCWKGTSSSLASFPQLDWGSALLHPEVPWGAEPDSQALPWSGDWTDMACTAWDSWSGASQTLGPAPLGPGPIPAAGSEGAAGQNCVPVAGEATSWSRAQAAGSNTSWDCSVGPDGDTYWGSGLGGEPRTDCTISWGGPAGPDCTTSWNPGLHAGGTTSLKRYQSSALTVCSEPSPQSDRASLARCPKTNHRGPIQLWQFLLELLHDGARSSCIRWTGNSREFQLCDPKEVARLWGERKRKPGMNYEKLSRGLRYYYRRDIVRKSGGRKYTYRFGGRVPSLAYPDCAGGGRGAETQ
Summary of the method: as §1

ELF3 = target: T11, ELF3 (Homo sapiens, UniProt P78545 1-371); conditions: protein: recombinant; tags: N-terminal GST; dsDNA, one strand shown
T11 sequence: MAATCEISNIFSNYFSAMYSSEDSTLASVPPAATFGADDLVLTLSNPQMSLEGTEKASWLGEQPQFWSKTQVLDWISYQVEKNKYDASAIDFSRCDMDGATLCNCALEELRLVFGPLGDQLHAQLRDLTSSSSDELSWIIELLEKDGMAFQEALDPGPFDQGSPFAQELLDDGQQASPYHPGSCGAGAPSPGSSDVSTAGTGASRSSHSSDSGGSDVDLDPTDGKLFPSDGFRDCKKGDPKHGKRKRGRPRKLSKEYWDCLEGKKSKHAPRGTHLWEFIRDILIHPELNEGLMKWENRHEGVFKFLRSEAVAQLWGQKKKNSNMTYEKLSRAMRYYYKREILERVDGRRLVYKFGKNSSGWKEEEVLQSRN
Summary of the method: as §1

ETV1 = ETV1 (Homo sapiens, UniProt P50549 1-477); conditions: protein: recombinant; tags: N-terminal GST; dsDNA, one strand shown
Sequence of ETV1 (P50549 whole entry): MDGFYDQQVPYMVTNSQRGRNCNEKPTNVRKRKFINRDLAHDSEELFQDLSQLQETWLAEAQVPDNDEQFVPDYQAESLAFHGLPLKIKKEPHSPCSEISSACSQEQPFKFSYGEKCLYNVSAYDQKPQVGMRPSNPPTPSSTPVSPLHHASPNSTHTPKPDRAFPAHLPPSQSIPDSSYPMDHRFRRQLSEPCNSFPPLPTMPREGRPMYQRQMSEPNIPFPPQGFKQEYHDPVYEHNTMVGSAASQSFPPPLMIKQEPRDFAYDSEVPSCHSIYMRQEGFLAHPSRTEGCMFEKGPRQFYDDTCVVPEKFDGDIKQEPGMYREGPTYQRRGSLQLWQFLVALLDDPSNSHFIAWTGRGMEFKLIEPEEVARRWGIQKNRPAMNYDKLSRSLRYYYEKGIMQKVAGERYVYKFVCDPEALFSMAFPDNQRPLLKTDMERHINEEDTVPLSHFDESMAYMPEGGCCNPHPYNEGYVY
Summary of the method: as §1

CACTGC
binding signal (FLI1): 1.45 fold enrichment (6-mer frequency, TF over GST control)
binding signal (ELK1): 1.46 fold enrichment (6-mer frequency, TF over GST control)
binding signal (GABPA): 1.32 fold enrichment (6-mer frequency, TF over GST control)
binding signal (ERG): 1.41 fold enrichment (6-mer frequency, TF over GST control)
binding signal (ELF1): 1.44 fold enrichment (6-mer frequency, TF over GST control)
binding signal (EHF): 1.58 fold enrichment (6-mer frequency, TF over GST control)
binding signal (SPI1): 1.38 fold enrichment (6-mer frequency, TF over GST control)
binding signal (SPIB): 1.44 fold enrichment (6-mer frequency, TF over GST control)
binding signal (ELK3): 1.51 fold enrichment (6-mer frequency, TF over GST control)
binding signal (FEV): 1.38 fold enrichment (6-mer frequency, TF over GST control)
binding signal (ETV5): 1.37 fold enrichment (6-mer frequency, TF over GST control)
binding signal (HSF1): 1.04 fold enrichment (6-mer frequency, TF over GST control)
binding signal (SPIC): 1.46 fold enrichment (6-mer frequency, TF over GST control)
binding signal (ELF4): 1.32 fold enrichment (6-mer frequency, TF over GST control)
binding signal (ELK4): 1.43 fold enrichment (6-mer frequency, TF over GST control)
binding signal (ETV2): 1.28 fold enrichment (6-mer frequency, TF over GST control)
binding signal (ELF3): 1.15 fold enrichment (6-mer frequency, TF over GST control)
binding signal (ETV1): 1.36 fold enrichment (6-mer frequency, TF over GST control)
